The text below walks through data of ChEMBL document CHEMBL3988442, “University of Dundee, Small-Polar-MMV Screening Library” (2021).

Each structure is given as a SMILES string. For some assays here: Measured potencies and affinities stand elsewhere.

Common to all, as to set-up: scale not given: direction of the effect not stated beside the values
Assay [1] concerns the target Protein translocase subunit SecA (Escherichia coli (strain K12)) (UniProt P10408). Kind of assay: Assay to Identify E. coli SecA ATPase Inhibitors. It is filed as functional. The conditions noted are these: 30 µM.
For assay [2], the target named is T1, Ubiquitin-activating enzyme e1, putative (Leishmania donovani (strain BPK282A1)) (UniProt E9BSI1).
T1 sequence (whole entry): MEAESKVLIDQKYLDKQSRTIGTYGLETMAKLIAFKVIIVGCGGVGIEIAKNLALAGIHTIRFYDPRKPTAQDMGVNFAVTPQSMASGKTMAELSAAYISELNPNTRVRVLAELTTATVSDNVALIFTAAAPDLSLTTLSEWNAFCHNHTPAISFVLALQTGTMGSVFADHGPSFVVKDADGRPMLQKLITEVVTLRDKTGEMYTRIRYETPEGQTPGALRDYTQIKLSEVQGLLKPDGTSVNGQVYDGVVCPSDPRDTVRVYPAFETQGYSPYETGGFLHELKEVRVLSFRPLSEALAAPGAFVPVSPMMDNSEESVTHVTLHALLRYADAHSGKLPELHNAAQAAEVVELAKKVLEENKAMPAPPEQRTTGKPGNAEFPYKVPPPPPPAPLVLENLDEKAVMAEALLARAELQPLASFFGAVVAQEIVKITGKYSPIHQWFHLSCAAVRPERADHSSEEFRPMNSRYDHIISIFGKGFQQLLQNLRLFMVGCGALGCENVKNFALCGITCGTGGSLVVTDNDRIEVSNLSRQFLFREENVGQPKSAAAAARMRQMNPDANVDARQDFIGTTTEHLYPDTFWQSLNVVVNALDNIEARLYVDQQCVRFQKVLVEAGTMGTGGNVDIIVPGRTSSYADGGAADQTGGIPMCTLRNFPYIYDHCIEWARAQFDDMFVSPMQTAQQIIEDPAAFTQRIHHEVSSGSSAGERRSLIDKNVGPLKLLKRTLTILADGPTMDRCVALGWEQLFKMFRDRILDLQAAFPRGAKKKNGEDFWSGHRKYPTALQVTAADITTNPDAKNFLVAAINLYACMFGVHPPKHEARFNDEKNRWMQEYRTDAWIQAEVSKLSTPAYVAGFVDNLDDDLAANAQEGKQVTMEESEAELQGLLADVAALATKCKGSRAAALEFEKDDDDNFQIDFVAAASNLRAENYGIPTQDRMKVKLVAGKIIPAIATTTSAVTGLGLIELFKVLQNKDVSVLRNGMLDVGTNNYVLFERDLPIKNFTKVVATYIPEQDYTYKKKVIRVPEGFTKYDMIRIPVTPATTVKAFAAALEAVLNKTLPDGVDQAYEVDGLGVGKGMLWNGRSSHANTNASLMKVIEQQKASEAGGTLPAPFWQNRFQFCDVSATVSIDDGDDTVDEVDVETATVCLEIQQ
Kind of assay: Leishmania donovani Ubiquitin Activating Enzyme (LdE1). It is filed as functional. Particulars: 30 µM.

Assay [3] addresses Sialic acid-binding Ig-like lectin 9 (Homo sapiens) (UniProt Q9Y336). Kind of assay: Hs-Siglec9 ALPHAscreen SOP 20170721. Particulars: 10 µM. (Alpha assays give light when donor and acceptor beads are brought close together.)
In assay [4] the test system is Trypanosoma cruzi. Kind of assay: Trypanosoma cruzi phosphomannomutase and mannose-1-phosphate guanylyltransferase assay. The format is functional. The conditions noted are these: 10 µM.
Assay [5] addresses T2, Arginase-2, mitochondrial (Homo sapiens) (UniProt P78540).
T2 sequence (whole entry): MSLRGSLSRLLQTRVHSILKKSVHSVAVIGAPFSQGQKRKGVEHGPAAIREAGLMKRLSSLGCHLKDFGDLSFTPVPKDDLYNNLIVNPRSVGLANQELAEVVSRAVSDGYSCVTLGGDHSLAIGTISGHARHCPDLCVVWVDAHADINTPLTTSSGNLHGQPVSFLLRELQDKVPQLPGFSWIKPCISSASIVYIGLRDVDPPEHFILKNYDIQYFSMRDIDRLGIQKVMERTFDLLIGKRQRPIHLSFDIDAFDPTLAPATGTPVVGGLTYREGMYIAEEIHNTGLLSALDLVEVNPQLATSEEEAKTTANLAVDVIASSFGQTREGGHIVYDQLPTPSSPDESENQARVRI
Briefly: in vitro enzyme assay to detect the production of urea directly proportional to the activity of Arginase II. Also: in the data most compounds retested in dose-response had high values. The format is functional. Particulars: 33.3 µM.

Assay [6] has as its target T3, Proteasome subunit beta (Trypanosoma cruzi) (UniProt O96673).
T3 sequence (whole entry): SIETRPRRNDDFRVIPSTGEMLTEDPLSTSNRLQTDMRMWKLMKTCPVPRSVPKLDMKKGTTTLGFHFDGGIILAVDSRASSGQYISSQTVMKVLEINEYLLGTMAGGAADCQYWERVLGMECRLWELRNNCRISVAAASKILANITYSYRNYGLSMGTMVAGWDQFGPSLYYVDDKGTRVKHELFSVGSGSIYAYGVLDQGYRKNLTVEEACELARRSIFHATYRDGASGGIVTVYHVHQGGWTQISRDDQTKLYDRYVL
Kind of assay: Trypanosoma cruzi proteasome chymotrypsin-like activity (TcProtChymo) assay. Also: in the data most compounds retested in dose-response had high values. The format is functional. Particulars: 9.37 µM.

The species named for assay [7] is Homo sapiens. Kind of assay: To identify inhibition of the IFN signalling (Jak-Stat) pathway via expression of an eGFP reporter gene under the control of an IFN-stimulated response element (ISRE) containing MxA promoter. The format is functional. Particulars: 30 µM. Background: Reporter assays use an easily measured gene product as a stand-in for the process of interest.

Assay [8] deals with T4, Tyrosyl-tRNA synthetase, putative (Trypanosoma cruzi (strain CL Brener)) (UniProt Q4DSP6).
T4 sequence (whole entry): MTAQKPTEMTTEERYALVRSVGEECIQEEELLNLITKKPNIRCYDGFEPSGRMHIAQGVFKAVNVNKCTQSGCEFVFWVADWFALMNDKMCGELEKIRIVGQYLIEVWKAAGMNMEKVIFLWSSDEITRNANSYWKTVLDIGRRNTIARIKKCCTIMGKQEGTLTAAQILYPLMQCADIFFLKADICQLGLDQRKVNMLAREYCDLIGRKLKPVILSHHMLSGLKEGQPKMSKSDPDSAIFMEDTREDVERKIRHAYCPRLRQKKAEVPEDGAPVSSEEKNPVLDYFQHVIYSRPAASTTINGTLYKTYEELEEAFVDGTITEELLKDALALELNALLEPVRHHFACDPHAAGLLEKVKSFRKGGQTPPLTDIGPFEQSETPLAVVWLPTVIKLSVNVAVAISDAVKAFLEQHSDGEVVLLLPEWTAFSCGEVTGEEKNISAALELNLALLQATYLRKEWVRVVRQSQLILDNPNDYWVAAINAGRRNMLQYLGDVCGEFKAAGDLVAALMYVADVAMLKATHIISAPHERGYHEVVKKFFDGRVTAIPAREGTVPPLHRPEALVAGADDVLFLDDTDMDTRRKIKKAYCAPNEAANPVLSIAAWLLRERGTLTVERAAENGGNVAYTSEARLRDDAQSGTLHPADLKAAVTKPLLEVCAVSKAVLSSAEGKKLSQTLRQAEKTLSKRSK
Kind of assay: Trypanosoma cruzi tyrosyl tRNA synthetase (TcYRS) _High Tyrosine SOP. Also: in the data most compounds retested in dose-response had high values. It is filed as functional. Particulars: 30 µM.

Assay [9] addresses T4, Tyrosyl-tRNA synthetase, putative (Trypanosoma cruzi (strain CL Brener)). Briefly: Trypanosoma cruzi tyrosyl tRNA synthetase (TcYRS) SOP. The format is functional. Particulars: 30 µM.
For assay [10], the target named is Chromo domain-containing protein 1 (Saccharomyces cerevisiae (strain ATCC 204508 / S288c) (Baker's yeast)) (UniProt P32657). Kind of assay: ScCHD-1 Enzyme Inhibition Assay. Also: in the data most compounds retested in dose-response had high values. The conditions noted are these: 30 µM. The format is functional.
Chain of Chromo domain-containing protein 1 (Saccharomyces cerevisiae (strain ATCC 204508 / S288c) (Baker's yeast)) (P32657 whole entry, the tested form may be a part): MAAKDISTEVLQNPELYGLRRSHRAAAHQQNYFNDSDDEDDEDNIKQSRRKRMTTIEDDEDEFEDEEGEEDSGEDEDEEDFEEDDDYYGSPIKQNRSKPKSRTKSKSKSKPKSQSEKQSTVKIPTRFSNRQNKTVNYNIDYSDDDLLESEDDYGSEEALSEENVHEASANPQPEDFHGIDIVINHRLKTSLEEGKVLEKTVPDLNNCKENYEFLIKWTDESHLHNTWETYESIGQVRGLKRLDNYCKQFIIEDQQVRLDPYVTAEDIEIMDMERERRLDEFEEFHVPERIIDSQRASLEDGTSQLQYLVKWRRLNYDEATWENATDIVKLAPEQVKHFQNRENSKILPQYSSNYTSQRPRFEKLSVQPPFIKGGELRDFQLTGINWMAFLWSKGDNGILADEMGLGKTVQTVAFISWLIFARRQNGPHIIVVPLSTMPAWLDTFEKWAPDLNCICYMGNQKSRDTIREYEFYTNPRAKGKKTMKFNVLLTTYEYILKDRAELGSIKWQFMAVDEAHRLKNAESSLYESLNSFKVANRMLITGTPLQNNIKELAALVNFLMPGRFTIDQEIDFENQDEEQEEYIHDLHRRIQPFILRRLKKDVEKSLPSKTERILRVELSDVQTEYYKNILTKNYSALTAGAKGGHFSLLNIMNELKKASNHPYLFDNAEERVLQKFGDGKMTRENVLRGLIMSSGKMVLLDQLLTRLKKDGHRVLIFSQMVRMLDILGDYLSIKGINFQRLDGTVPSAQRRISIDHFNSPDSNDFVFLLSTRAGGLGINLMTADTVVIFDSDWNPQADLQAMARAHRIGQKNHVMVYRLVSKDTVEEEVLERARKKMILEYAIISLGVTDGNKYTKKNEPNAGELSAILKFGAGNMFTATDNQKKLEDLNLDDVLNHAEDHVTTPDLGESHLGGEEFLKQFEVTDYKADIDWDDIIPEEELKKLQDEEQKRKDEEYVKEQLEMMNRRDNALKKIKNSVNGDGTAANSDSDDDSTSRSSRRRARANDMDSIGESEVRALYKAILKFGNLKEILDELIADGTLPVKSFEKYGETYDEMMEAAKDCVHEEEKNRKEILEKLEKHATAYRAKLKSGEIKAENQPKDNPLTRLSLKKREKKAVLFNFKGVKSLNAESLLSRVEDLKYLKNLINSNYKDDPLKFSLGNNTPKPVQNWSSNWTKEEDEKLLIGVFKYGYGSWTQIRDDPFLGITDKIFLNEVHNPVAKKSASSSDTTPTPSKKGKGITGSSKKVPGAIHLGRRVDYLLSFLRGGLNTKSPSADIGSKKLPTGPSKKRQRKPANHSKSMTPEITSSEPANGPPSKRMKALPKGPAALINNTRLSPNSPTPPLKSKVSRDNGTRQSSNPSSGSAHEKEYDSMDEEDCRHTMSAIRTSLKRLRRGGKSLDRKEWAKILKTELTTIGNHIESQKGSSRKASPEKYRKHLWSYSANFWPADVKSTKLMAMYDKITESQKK

Chain of Protein translocase subunit SecA (Escherichia coli (strain K12)) (P10408 whole entry): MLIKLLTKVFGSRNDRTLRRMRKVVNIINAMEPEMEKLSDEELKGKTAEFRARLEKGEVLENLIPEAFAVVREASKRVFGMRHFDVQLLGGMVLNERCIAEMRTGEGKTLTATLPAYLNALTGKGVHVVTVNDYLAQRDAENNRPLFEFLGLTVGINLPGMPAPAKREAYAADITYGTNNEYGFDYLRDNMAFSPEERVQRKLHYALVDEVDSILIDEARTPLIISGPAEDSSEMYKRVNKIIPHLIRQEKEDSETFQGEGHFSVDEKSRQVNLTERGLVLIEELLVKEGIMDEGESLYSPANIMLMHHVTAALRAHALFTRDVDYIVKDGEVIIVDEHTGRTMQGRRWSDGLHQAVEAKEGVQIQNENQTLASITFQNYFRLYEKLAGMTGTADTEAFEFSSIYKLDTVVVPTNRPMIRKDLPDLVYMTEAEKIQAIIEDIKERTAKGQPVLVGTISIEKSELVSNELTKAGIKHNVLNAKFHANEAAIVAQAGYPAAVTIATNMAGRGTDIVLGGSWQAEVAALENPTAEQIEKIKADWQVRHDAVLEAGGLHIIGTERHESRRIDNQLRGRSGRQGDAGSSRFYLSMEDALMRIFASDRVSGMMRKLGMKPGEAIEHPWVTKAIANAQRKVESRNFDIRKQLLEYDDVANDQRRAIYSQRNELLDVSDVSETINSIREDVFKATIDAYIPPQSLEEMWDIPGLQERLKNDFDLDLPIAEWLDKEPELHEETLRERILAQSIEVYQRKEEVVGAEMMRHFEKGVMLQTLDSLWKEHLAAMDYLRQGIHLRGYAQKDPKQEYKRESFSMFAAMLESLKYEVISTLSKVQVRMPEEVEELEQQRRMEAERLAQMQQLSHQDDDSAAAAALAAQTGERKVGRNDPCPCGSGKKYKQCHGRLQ
Chain of Sialic acid-binding Ig-like lectin 9 (Homo sapiens) (Q9Y336 whole entry): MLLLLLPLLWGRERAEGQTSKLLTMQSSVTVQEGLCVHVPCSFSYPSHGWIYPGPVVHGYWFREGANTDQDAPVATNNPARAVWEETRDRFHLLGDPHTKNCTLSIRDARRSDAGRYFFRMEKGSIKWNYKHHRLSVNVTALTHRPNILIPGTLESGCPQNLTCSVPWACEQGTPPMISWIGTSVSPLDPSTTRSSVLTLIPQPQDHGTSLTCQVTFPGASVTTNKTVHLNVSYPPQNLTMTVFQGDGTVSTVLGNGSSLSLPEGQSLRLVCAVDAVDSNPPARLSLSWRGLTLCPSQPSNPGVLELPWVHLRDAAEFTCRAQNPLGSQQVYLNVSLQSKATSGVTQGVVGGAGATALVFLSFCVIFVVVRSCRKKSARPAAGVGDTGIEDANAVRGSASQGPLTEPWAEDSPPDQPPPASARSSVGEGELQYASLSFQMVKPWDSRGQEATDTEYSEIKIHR

Take `Cc1ccc(OCC(O)CN2CCC(Cn3cccn3)CC2)cc1` (stereo not given): the Percent Effect was -0.525% in assay [1]; 7.79% in [2]; 7.42% in assay [3]; 0.373% in assay [4]; 4.3% in [5]; 7.89% in assay [6]. Also, the Percent Effect in [7] is -3.3%; in assay [8] it was 10.8%; in assay [9], 23.5%; in assay [10], -5.78%.
As to `Cc1noc(C)c1CN1CCN(Cc2nccn2C)CC1`, the Percent Effect is -3.95% in [1]; 2.67% in [2]; 3.64% in [3]; -1.81% in assay [4]; -0.444% in assay [5]; 13.7% in assay [6]. The Percent Effect in assay [7] was -5.05%; in assay [8], 6.84%; in assay [9], 7.69%; in assay [10], -11.9%.
On to `Cn1cc(CN2CCCN(C(=O)c3cc[nH]n3)CC2)cn1`, for which the Percent Effect in assay [1] was -1.81%; in assay [2] it was 5.13%; in [3], -4.2%; in assay [4] it was 4.22%; in [5], -0.41%; in assay [6] it was -6.57%. Moreover, the Percent Effect in [7] is 23.7%; in [8], 0.478%; in assay [9], 13.2%; in [10], -1.64%.
As to `CN(CC1CCCCC1)C(=O)c1ccc(-n2ncc(C#N)c2N)cc1`, the Percent Effect is -0.675% in assay [1]; 2.6% in [2]; -3.53% in [3]; -9.33% in [4]; -9.22% in [5]; 7.37% in assay [6]. Moreover, the Percent Effect in [7] is 48.7%; in assay [8], 4.9%; in [9], 16.5%; in assay [10] it was -3.77%.
`CCCc1nc(C)c(C(=O)NCCN2CCN(CC)CC2)s1`: the Percent Effect in assay [1] is -3.24%; in [2] it was 0%; in [3] it was 11.4%; in assay [4], 0.56%; in assay [5], -2.25%; in [6], -1.23%. The Percent Effect in assay [7] came out at 5.53%; in assay [8] it was 6.86%; in [9] it was 9.41%; in assay [10], 3.6%.
As to `COc1cccc(CNc2cnn(C)c(=O)c2Cl)c1`, the Percent Effect in [1] is -6.48%; in assay [2], 0%; in assay [3], 3.58%; in assay [4], -1.21%; in assay [5] it was 6.65%; in assay [6], 3.48%. The Percent Effect in [7] is 55.5%; in [8], 2.63%; in assay [9], 5.13%; in assay [10], -5.75%.
In the case of `COC1CCCN(Cc2nc(Cc3ccccc3F)no2)C1` (stereo not given), the Percent Effect was -7.36% in assay [1]; -5.41% in assay [2]; 1.17% in assay [3]; 2.04% in [4]; 1.75% in assay [5]; 1.71% in [6]. The Percent Effect in assay [7] is 3.24%; in [8], 5.85%; in assay [9], 14.6%; in [10] it was 0.44%.
On to `Cc1ccc(C(=O)NCCNc2ncccc2C#N)c(=O)[nH]1`, for which the Percent Effect in assay [1] was -1.94%; in assay [2] it was 5.2%; in assay [3], -3.54%; in assay [4], -8.77%; in assay [5], -15%; in [6] it was 15.3%. Further, the Percent Effect is 17.6% in assay [7], 6.86% in assay [8], 7.06% in assay [9] and -7.29% in assay [10].
For the molecule `CN(C)C(=O)CCC(=O)NCc1cccnc1-n1cnc2ccccc21`, the Percent Effect was -4.75% in [1]; -2.7% in assay [2]; -1.92% in assay [3]; -1.46% in assay [4]; -9.44% in assay [5]; -1.03% in assay [6]. In addition, the Percent Effect in assay [7] was -10.5%; in assay [8], 1.6%; in [9], -2.44%; in assay [10], 0.948%.
`COc1c(C2CCCN2C(=O)c2cncnc2C)c(C)nn1C` (stereo not given): the Percent Effect was 0.687% in assay [1]; 20.8% in assay [2]; 0.3% in assay [3]; -7.46% in assay [4]; -3.48% in [5]; 18.8% in [6]. In addition, the Percent Effect in assay [7] is 21.6%; in assay [8], 3.92%; in [9] it was 9.41%; in assay [10], -6.48%.
Take `Cc1ncnc(NCc2cc3n(n2)CCCN(S(C)(=O)=O)C3)c1C`: the Percent Effect in [1] was -4.52%; in [2] it was 8.11%; in assay [3], 3.12%; in assay [4] it was -1.07%; in assay [5], -1.75%; in assay [6], 7.71%. Also, the Percent Effect is -0.0892% in assay [7], 5.85% in assay [8], 14.6% in [9] and -4.37% in assay [10].
